Inconclusive results are not listed. Values without a mark were called inactive. The source made the active and inactive calls. The call rests on the fitted dose curve; in most records, active means well fitted cell-killing curve with a large enough effect; inconclusive means small, poorly fitted or top-dose-only effect, or effect the other way; inactive means no such curve, though single readings can be large or run the other way.
Experiment: Cell Viability - LYMP2-004 (AID 966); further: nearly all actives have a fitted effect of over 65% in size;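 on activity change, negative = cytotoxicity: plate controls were DMSO only for no effect and tetraoctylammonium bromide control for full effect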
Conditions: LYMP2-004 lymphoblastoid cell viability, qHTS; series mostly up to 92.2 µM; activity change, negative = cytotoxicity: at the top concentration
Text: NIH Chemical Genomics Center [NCGC]
NIH Molecular Libraries Screening Centers Network [MLSCN]
National Institutes of Environmental Health Sciences [NIEHS]
National Toxicology Program [NTP]
We have developed a 1536-well cell-based assay for quantitative high throughput screening (qHTS) against a number of cell lines to determine in vitro cytotoxicity of small molecules. This particular assay uses a human lymphoblastoid cell line (LYMP2-004) purchased from Coriell Institute for Medical Research.
NCGC Assay Protocol Summary:
The CellTiter-Glo luminescent cell viability assay (Promega) is a homogeneous method to measure the number of viable cells in culture. The end point readout of this assay is based on quantitation of intracellular ATP, an indicator of metabolic activity, using the luciferase reaction. Luciferase catalyzes the oxidation of beetle Luciferin to oxyluciferin and light in the presence of ATP. The luminescent signal is proportional to amount of ATP present.
Using the CellTiter-Glo luminescent cell viability assay, the amount of cellular ATP was measured in the lymphoblastoid cell line with complete culture medium following compound treatment for 24 hours. The assay was performed in opaque white Kalypsys 1536-well plates. In the screen, tetraoctylammonium bromide was used as positive control. Library compounds were measured for their ability to cause acute toxicity in the cell line, as reflected by a decrease in intracellular ATP levels, in a concentration-dependent manner. […] AC50 values were determined from concentration-response data modeled with the standard Hill equation.
qHTS protocol for CellTiter Glo lymphoblastoid cellular assay
[Step] [Parameter] [Value] [Description]
1. Reagent; 5 uL; 2500 lymphoblastoid cells/well
2. Time; 5 hr; 37 C incubation
4. Controls; 23 nL; Tetraoctylammonium bromide 6.4pM to 92 uM
5. Time; 24 hr; 37 C incubation
6. Reagent; 5 uL; CellTiter Glo reagent
7. Time; 30 min; Room Temperature
8. Detection; Luminescence; Viewlux plate reader
Keywords: cell viability, cytotoxicity, lymphoblastoid cell line, luminescence, NTPHTS, NTPHTS_NCGC, NIEHS, DSSTox, MLSMR, MLSCN, NIH Roadmap, qHTS, NCGC
Potency means the concentration at half of the fitted maximal effect.

Structure (SMILES) | activity change, negative = cytotoxicity [%] | Potency
Nc1ccn([C@H]2CS[C@@H](CO)O2)c(=O)n1 | 11.4 | 
CCOC(C)=O | 13.5 | 
CCCCCCCC/C=C\CCCCCCCC(=O)O | 6.28 | 
CC1=C(/C=C/C(C)=C/C=C/C(C)=C/CO)C(C)(C)CCC1 |  | 39.8 µM (active)
O=S(=O)(O)O |  | inactive
CCOc1ccc2c(c1)C(C)=CC(C)(C)N2 | -1.62 | 
CCCCC/C=C\C/C=C\CCCCCCCC(=O)O | 0.288 | 
CC(O)CO (centres undefined) |  | inactive
IC(I)I | -1.71 | 
CCCCCCCC(=O)O |  | inactive
CC(C)=O | -4.23 | 
O=C(O)CCC(=O)C(=O)O | 16.9 | 
O=CCCCC=O |  | 25.1 µM (active)
CC1=C2[C@@H]([C@H](C)CC[C@H]2/C=C(\C)C(=O)O)[C@H](O)C1 | 18.7 | 

Reference: PubChem BioAssay (NCATS)
